Each structure is given as a SMILES string. Inconclusive results are not listed. Where a call stands in place of a potency, no number is given. Calls of active or inactive are those of the source. The call rests on the fitted dose curve; in most records, active means well fitted curve in the direction sought with a large enough effect; inconclusive means small, poorly fitted or top-dose-only effect, or another doubt; inactive means no such curve, though single readings can be large; an effect the other way counts as inactive or inconclusive.

Chain of Ubiquitin carboxyl-terminal hydrolase 1 (Homo sapiens) (O94782 whole entry, looked up): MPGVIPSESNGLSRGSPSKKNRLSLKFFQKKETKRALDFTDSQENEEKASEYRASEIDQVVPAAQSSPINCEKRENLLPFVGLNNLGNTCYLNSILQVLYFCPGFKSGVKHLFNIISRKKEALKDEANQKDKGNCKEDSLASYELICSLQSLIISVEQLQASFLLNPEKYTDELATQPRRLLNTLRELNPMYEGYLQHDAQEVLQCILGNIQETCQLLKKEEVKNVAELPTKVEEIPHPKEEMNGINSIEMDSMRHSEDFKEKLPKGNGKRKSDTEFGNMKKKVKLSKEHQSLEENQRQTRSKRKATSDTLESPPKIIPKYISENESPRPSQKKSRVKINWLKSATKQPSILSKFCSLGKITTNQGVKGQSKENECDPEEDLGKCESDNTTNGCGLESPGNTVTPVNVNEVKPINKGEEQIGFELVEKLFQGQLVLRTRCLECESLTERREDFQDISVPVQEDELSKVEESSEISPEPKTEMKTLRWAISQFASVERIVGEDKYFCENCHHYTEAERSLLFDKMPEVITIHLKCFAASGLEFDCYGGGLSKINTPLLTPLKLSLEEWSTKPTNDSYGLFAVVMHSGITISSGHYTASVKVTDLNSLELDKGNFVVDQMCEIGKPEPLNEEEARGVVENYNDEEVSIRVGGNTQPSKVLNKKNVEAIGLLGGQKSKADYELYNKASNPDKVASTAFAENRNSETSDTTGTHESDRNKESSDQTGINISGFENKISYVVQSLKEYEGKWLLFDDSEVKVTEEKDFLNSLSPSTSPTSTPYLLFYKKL
Chain of ATP-dependent 6-phosphofructokinase (Trypanosoma brucei brucei) (O15648 whole entry, looked up): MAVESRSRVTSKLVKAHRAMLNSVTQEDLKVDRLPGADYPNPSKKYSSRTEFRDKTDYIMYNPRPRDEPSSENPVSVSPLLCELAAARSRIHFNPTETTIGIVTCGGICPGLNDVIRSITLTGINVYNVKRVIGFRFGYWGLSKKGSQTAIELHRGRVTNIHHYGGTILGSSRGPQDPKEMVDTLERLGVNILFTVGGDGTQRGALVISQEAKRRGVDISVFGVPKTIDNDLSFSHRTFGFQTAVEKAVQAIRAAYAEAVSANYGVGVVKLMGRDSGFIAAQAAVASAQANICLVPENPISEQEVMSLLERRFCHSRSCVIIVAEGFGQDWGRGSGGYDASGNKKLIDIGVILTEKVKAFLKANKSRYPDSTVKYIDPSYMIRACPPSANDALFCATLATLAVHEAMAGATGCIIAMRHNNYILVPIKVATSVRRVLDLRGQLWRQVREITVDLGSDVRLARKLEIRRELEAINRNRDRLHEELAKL

In the first test the target is ATP-dependent 6-phosphofructokinase (Trypanosoma brucei brucei) (UniProt O15648). Description: qHTS Assay to Find Inhibitors of T. brucei phosphofructokinase: hit validation (AID 492961).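 Further: luminescence reports ADP formed as PFK phosphorylates fructose-6-phosphate with ATP.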 Particulars: T. brucei PFK, ADP-Glo luminescence; series mostly up to 51.4 µM. In outline:
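Compounds titrated; %activity normalized to 0x and 1x enzyme controls, curve-fitted. Readout: ADP-Glo luminescence after 45 min room-temperature reaction of 1.25 nM PFK, 0.1 mM ATP, 0.5 mM F6P, pH 8.0.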
On the technique in general: Quantitative high-throughput screening tests each substance at several concentrations.
As to `CC(CN(C)C)C(C)(O)Cc1ccc(Cl)cc1` (stereo not given), the molecule was called inactive.
The same measure, in the same setting: next, `Cc1ccccc1N=Nc1ccc(N=Nc2c(O)ccc3ccccc23)c(C)c1`: “inactive”; `COc1ccc(Cc2cnc(N)nc2N)cc1OC`: “inactive”.
On the same count and under the same terms, next, `O=C(O)c1cc(=O)c2ccccc2o1`: “inactive”.
Still for that read-out and setting: next, `NC(N)=NCCN1CCCCCCC1`: “inactive”; `CC(=O)OCC(COC(C)=O)OC(C)=O`: “inactive”.
`Cc1ncc(CO)c(CN)c1O`: the molecule was called inactive.
Consider `NS(=O)(=O)c1ccc(NC(=O)CCC(=O)O)cc1`, for which the molecule was called inactive.
In the case of `CCCCCCCCCCCCCCCCCCO`, the result was inactive.
Turning to `Cc1[nH]c(C)c(Cl)c(=O)c1Cl`, the molecule was classed as inactive.
Same read-out and setting: next, `CC1CC(OC(=O)c2ccccc2O)CC(C)(C)C1` (stereo not given): “inactive”; `CCN(CC)S(=O)(=O)c1ccc(C(=O)O)cc1`: “inactive”.
On the same count and under the same terms, next, `CCCNC(C)(C)COC(=O)c1ccccc1`: “inactive”.

Another test addresses Ubiquitin carboxyl-terminal hydrolase 1 (Homo sapiens) (UniProt O94782). Description: Inhibitors of USP1/UAF1: Pilot qHTS (AID 504865).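 Further: rhodamine fluorescence freed from ubiquitin-rhodamine substrate followed over time; top concentration of the series differs between compounds; nearly all actives have a fitted effect of over 35% in size.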 Particulars: purified USP1/UAF1, Ub-rhodamine cleavage fluorescence; series mostly up to 114 µM. The essentials: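 In 50mM HEPES pH 7.8 containing 0.5mM EDTA, 1mM TCEP, 0.1 mg/ml BSA and 0.01% Tween-20, 1nM USP1/UAF1 is exposed to compound for 15 min, then Ub-Rho (150nM final) is added and fluorescence is read over time.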
`NCc1ccc(S(N)(=O)=O)cc1`: the Potency entry is “inactive”.
The same measure, in the same setting: next, `O=C(Cn1ccnc1[N+](=O)[O-])NCc1ccccc1`: “inactive”; `NNc1nnc(NN)c2ccccc12`: “inactive”.
Same read-out and setting: next, `CCCCCC(N)=O`: “inactive”.
As for `NC(N)=NS(=O)(=O)c1ccc(N)cc1`, the Potency result was “inactive”.
On the same count and under the same terms, next, `COC(=O)c1ccc(O)cc1`: “inactive”; `COc1cc(C(=O)NCCCCCC(=O)O)cc(OC)c1OC`: “inactive”; `O=C(O)COC(=O)Cc1ccccc1Nc1c(Cl)cccc1Cl`: “inactive”.
Same read-out and setting: next, `C=CCSCC1Nc2cc(Cl)c(S(N)(=O)=O)cc2S(=O)(=O)N1` (stereo not given): “inactive”.
On the same count and under the same terms, next, `C=CCNC(N)=S`: “inactive”; `Cc1cc(C)c(NC(=O)CN(CC(=O)O)CC(=O)O)c(C)c1Br`: “inactive”; `CC(=O)N[C@@H](Cc1ccc(O)cc1)C(=O)O`: “inactive”.
Take `CCOC(=O)[C@H](CCc1ccccc1)N[C@@H](C)C(=O)N1CCC[C@H]1C(=O)O`: the Potency result was “inactive”.
On the same count and under the same terms, next, `O=C1CC[C@@H](C(=O)O)N1`: “inactive”; `NS(=O)(=O)c1cc2c(cc1C(F)(F)F)NCNS2(=O)=O`: “inactive”.
For the molecule `O=C1c2ccccc2C(=O)C1c1ccc(Br)cc1`, the Potency entry is “inactive”.
On the same count and under the same terms, next, `Nc1ccncc1N`: “inactive”; `CC(=O)Nc1ccccc1`: “inactive”.
With `CC(CSC(=O)c1ccccc1)C(=O)N1C[C@@H](Sc2ccccc2)C[C@H]1C(=O)O` (stereo not given in full), the Potency result was “inactive”.
The same measure, in the same setting: next, `Cc1ccc(S(=O)(=O)NC(=O)NC2CCCCCCC2)cc1`: “inactive”.
On the same count and under the same terms, next, `NC(=O)CCCCC1CCSS1` (stereo not given): “inactive”.
Still for that read-out and setting: next, `Cc1cc(OI)c(C(C)C)cc1-c1cc(C(C)C)c(OI)cc1C`: “inactive”; `CC(C)CCCC(C)CCCC(C)CCCCC(C)CCCC(C)CCCC(C)C` (stereo not given): “inactive”.
`CC1CCN(CCCC(=O)c2ccc(F)cc2)CC1`: the Potency entry was “inactive”.
Same read-out and setting: next, `CC(CN(C)C)C(C)(O)Cc1ccc(Cl)cc1` (stereo not given): “inactive”; `Cc1ccccc1N=Nc1ccc(N=Nc2c(O)ccc3ccccc23)c(C)c1`: “inactive”.
As for `COc1ccc(Cc2cnc(N)nc2N)cc1OC`, the Potency entry is “inactive”.
With `O=C(O)c1cc(=O)c2ccccc2o1`, the Potency result was “inactive”.
On the same count and under the same terms, next, `NC(N)=NCCN1CCCCCCC1`: “inactive”.
In the case of `CC(=O)OCC(COC(C)=O)OC(C)=O`, the Potency result is “inactive”.
On the same count and under the same terms, next, `Cc1ncc(CO)c(CN)c1O`: “inactive”; `NS(=O)(=O)c1ccc(NC(=O)CCC(=O)O)cc1`: “inactive”; `CCCCCCCCCCCCCCCCCCO`: “inactive”.
Same read-out and setting: next, `Cc1[nH]c(C)c(Cl)c(=O)c1Cl`: “inactive”; `CC1CC(OC(=O)c2ccccc2O)CC(C)(C)C1` (stereo not given): “inactive”; `CCN(CC)S(=O)(=O)c1ccc(C(=O)O)cc1`: “inactive”.
On the same count and under the same terms, next, `CCCNC(C)(C)COC(=O)c1ccccc1`: “inactive”.

These data come from PubChem BioAssay (NCATS).
